Results: PubChem BioAssay (NCI)
The panel holds about 83,000 compounds, 20% with a hit somewhere; the sample as a whole holds those more often.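 How to read the values: 0–100, growth inhibition (40 = 60% inhibited); 0, no net growth; -100 to 0, cell death (-40 = 40% of starting cells died; -100 = all dead).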 Active and inactive are the calls of the source. How the source made its calls: active means growth percent below 10; inactive means the rest.

The compounds below were run on HL-60(TB) leukemia (assay: NCI-60 one-dose screen, 48 h (100 = growth as untreated, 0 = no growth, -100 = all killed)). Conditions: 10 µM unless noted.

SMILES	growth
COc1ccc2nc(Cl)c(-c3cc(-c4ccccc4)nc(=O)[nH]3)cc2c1	3.35% (active)
CN(C)c1ccc(/C=C/c2nc3ccccc3c(=O)n2CC(=O)Nc2ccccc2)cc1	91.8% (inactive)
Cn1ncc2c(N)nc(Oc3ccccc3-c3ccccc3)nc21	-18.4% (active)
OCCNc1oc(-c2ccccc2)nc1[P+](c1ccccc1)(c1ccccc1)c1ccccc1	-29.6% (active)
C(=C\c1cc(/C=C/c2ccccc2)c2ccccc2n1)/c1ccccc1	2.48% (active)
COc1ccc2c(c1)N=c1c-2cc2c(O)[nH]c(=S)n2c1=O	-13.3% (active)
